The values that follow come from PubChem BioAssay (EPA / NIEHS).

Results filed as inconclusive are left out. Active and inactive are the calls of the source. How the source made its calls: active means hit-call score of the fitted dose curve at least 0.9, where 1 is the maximum; inconclusive means response in the unintended direction; inactive means score below 0.9.

Cytochrome P450 2C19 (Homo sapiens), sequence (P33261 whole entry, looked up): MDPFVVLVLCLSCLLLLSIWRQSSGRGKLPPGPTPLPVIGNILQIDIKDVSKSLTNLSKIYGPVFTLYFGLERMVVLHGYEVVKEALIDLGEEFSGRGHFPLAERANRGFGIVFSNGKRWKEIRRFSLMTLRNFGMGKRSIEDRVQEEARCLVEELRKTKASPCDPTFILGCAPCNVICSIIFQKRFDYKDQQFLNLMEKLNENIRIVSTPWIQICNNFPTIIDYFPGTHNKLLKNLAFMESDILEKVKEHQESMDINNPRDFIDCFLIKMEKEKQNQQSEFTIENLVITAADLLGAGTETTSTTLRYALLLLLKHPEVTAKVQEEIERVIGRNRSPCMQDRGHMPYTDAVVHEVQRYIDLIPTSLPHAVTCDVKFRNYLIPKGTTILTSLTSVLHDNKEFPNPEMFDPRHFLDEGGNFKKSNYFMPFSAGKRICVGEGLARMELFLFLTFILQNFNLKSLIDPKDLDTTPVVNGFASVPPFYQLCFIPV

Read-out in the assay: Cytochrome P450 2C19 (Homo sapiens) (UniProt P33261)
As to the kind of experiment: CLD_CYP2C19_6hr: CellzDirect (CLD) Gene Expression Assay for xenobiotic metabolism (CYP2C19) at 6 hours (AID 2283678). How it is done:
CLD_6hr is a cell-based, multiplexed-readout assay that uses hepatocyte, a human liver primary cell, with measurements taken at 6 hours after chemical dosing in a 96-well plate.CLD_CYP2C19_6hr is one of 16 assay component(s) measured or calculated from the CLD_6hr assay. It is designed to make measurements of mRNA induction, a form of inducible reporter, as detected with chemiluminescence signals by Quantitative Nuclease Protection Assay (qNPA) technology.Data from the assay component CLD_CYP2C19_6hr was analyzed at the endpoint, CLD_CYP2C19_6hr, in the positive analysis fitting direction relative to DMSO as the negative control and baseline of activity. Using a type of inducible reporter, gain-of-signal activity can be used to understand changes in the reporter gene as they relate to the gene CYP2C19. Furthermore, this assay endpoint can be referred to as a primary readout. To generalize the intended target to other relatable targets, this assay endpoint is annotated to the cyp intended target family, where subfamily is xenobiotic metabolism.
Human hepatocyte cultures were treated daily for two consecutive days with fresh dosing solutions containing appropriate concentrations of the 320 ToxCast chemicals (chemical identities were blinded to CellzDirect and other ToxCast collaborators), vehicle control (0.2% DMSO), and positive control inducers as summarized in Table 1. Due to the large number of treatment groups and chemicals examined, the ToxCast chemicals were divided into two groups (spanning two independent cultures of hepatocytes from separate donor preparations (Hu778: ToxCast plates 1 and 2; Hu776: ToxCast plates 3 and 4). Each preparation of human hepatocyte cultures was treated with respective vehicle control, medium only control, set of six positive controls/reference chemicals for the five hepatic receptor pathways, and a subset of eight of the ToxCast chemicals (indoxacarb, pyrithiobac-sodium, norflurazon, cyhalofop-butyl, methomyl, thiram, acetochlor, and propiconazole). These replicate data, coupled with internal replicates designed within the blinded ToxCast chemical library, provided additional data to evaluate interindividual differences between hepatocyte preparations and their potential impact on chemical profiles.Cell morphology and integrity were evaluated using phase-contrast microscopy as an indicator of hepatocyte cell health (Tyson & Green, 1987). Cultures for each treatment group (i.e., media, vehicle [0.2% DMSO], positive control inducers [multiple concentrations], and the ToxCast chemicals [multiple concentrations]) were observed and cell morphology was assessed relative to vehicle control cultures at each harvest time point (0, 6, 24, or 48 h). […] Images were evaluated at the conclusion of the study to assess changes in cell integrity and account for the effects of chemical exposure on uncharacteristic changes in concentration-dependent gene expression profiles. The results from these determinations of apparent cytotoxicity were annotated (yes/no) alongside the corresponding qNPA data for reference.At the conclusion of each treatment period, hepatocyte cultures (96-well) were washed with 1 volume of HBSS, lysed by addition of 25 ul ArrayPlate lysis buffer (HTG, Tucson, AZ), and 70 ul/well of Denaturation Oil, denatured by incubation at 95C for 10 min, and frozen at approximately -70C until analysis by nuclease protection assay (qNPA) (Roberts et al., 2007). For qNPA analysis, cell lysates were thawed at 50C for approximately 30 min, qNPA probes were added, and samples were incubated at 95C for 10 min to begin the detection process by denaturing the target RNA, dissociating the duplexes and secondary structure hybridization. At the conclusion of the hybridization period, S1 nuclease reagent was added to each sample to digest all nonprotected nucleotides at 50C for 60-90 min. […]
Consider `CCNc1nc(Cl)nc(NC(C)(C)C#N)n1`, for which the call was inactive.
On to `CCOP(=O)(OCC)Oc1cc(C)nc(C(C)C)n1`, for which the compound was called inactive.
Still for that read-out and setting: under `COP(=O)(OC)OC(Br)C(Cl)(Cl)Br` (stereo unspecified) stands “inactive”.
For `CCC(=O)Nc1ccc(Cl)c(Cl)c1`, the result was inactive.
The same measure, in the same setting: with `CN(C)C(=O)Nc1cccc(C(F)(F)F)c1` the entry was “inactive”; with `CSc1nc(NC(C)C)nc(NC(C)C)n1`, “inactive”.
The AC50 is the midpoint of the concentration-response curve, whichever way the signal moves. As for `CC[C@H](C)[C@H]1O[C@]2(C=C[C@@H]1C)C[C@@H]1C[C@@H](C/C=C(\C)[C@@H](O[C@H]3C[C@H](OC)[C@@H](O[C@H]4C[C@H](OC)[C@@H](NC)[C@H](C)O4)[C@H](C)O3)[C@@H](C)/C=C/C=C3\CO[C@@H]4[C@H](O)C(C)=C[C@@H](C(=O)O1)[C@]34O)O2`, the AC50 was 32.6 µM (active).
For `CC(=NC#N)N(C)Cc1ccc(Cl)nc1`, the compound was classed as inactive.
In the case of `C[N+]1(C)CCCCC1`, the call was inactive.
On to `CC1=NNC(=O)N(/N=C/c2cccnc2)C1`, for which the outcome was inactive.
The same measure, in the same setting: with `CNC(=O)ON=C(C)SC` the entry was “inactive”.
Same read-out and setting: under `O=[N+]([O-])c1cc(C(F)(F)F)c(Cl)c([N+](=O)[O-])c1Nc1ncc(C(F)(F)F)cc1Cl` stands “inactive”; under `CCCOc1nn(C(=O)NS(=O)(=O)c2ccccc2C(=O)OC)c(=O)n1C`, “inactive”.
Same read-out and setting: with `CN1COCN(Cc2cnc(Cl)s2)C1=N[N+](=O)[O-]` the entry was “inactive”; with `CCOC(=O)CC(SP(=O)(OC)OC)C(=O)OCC` (stereo unspecified), “inactive”; with `CNc1cnn(-c2cccc(C(F)(F)F)c2)c(=O)c1Cl`, “inactive”.
In the case of `CCOP(=S)(OCC)SCCSCC`, the call was inactive.
Still for that read-out and setting: with `CCOP(=O)(SC(C)CC)N1CCSC1=O` (stereo unspecified) the entry was “inactive”; with `Nc1c(Cl)cc([N+](=O)[O-])cc1Cl`, “inactive”.
On the same count and under the same terms, under `CCC(=NOC/C=C/Cl)C1=C(O)CC(C2CCOCC2)CC1=O` (stereo unspecified) stands “inactive”.
As for `COc1cccc(C(=O)NN(C(=O)c2cc(C)cc(C)c2)C(C)(C)C)c1C`, the call was inactive.
On the same count and under the same terms, under `O=C(O)c1cc(Oc2ccc(C(F)(F)F)cc2Cl)ccc1[N+](=O)[O-]` stands “inactive”.
For the compound `CNC(=O)ON=C(SC)C(=O)N(C)C`, the compound was called inactive.
Turning to `COP(=O)(NC(C)=O)SC` (stereo unspecified), the outcome was inactive.
On to `Nc1nc(N)nc(NC2CC2)n1`, for which the result was inactive.
As to `CC(Oc1cccc(Cl)c1)C(=O)O` (stereo unspecified), the result was inactive.
In the case of `O=c1ccc(=O)[nH][nH]1`, the compound was called inactive.
The same measure, in the same setting: with `CCCCOC(=O)c1ccccc1C(=O)O` the entry was “inactive”; with `COc1cc(OC)nc(Sc2cccc(Cl)c2C(=O)O)n1`, “inactive”; with `CC1(C(=O)Nc2ccc(O)c(Cl)c2Cl)CCCCC1`, “inactive”.
With `CN(C)[C@@H]1C(=O)C(C(N)=O)=C(O)[C@@]2(O)C(=O)C3=C(O)c4c(O)cccc4[C@@](C)(O)[C@H]3[C@H](O)[C@@H]12`, the compound was classed as inactive.
The same measure, in the same setting: under `CC(C)N(C(=O)SCC(Cl)=C(Cl)Cl)C(C)C` stands “inactive”; under `CCCCOC(=O)[C@@H](C)Oc1ccc(Oc2ccc(C#N)cc2F)cc1`, “inactive”; under `CC(C1CC1)C(O)(Cn1cncn1)c1ccc(Cl)cc1` (stereo unspecified), “inactive”.
In the case of `CCc1cnc(C2=NC(C)(C(C)C)C(=O)N2)c(C(=O)O)c1` (stereo unspecified), the outcome was inactive.
Take `CON=C(C(=O)OC)c1ccccc1CON=C(C)c1cccc(C(F)(F)F)c1`: the compound was called inactive.
